Experimental data taken from PubChem BioAssay (NCI).
About 83,000 compounds went through this panel and 20% of them were active in at least one assay; those are over-represented in the sample as a whole.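 Assay: single dose, 48 h. Readout: percent growth (0 = no net growth; negative = cell death). Active: <10.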 The source made the active and inactive calls.

Experiments:
Assay in all cases: NCI-60 one-dose screen, 48 h (100 = growth as untreated, 0 = no growth, -100 = all killed)
BT-549 breast = details: 10 µM unless noted
MDA-MB-435 melanoma = details: 10 µM unless noted
MCF7 breast = details: 10 µM
HCT-116 colon = details: 10 µM unless noted
HCC-2998 colon = details: 10 µM unless noted
KM12 colon = details: 10 µM unless noted
SW-620 colon = details: 10 µM unless noted

Measured: growth

CCC1=C[C@]2(C3CC(=O)N(c4ccccc4)C3=O)CC(C(C)(C)C)C[C@@H]2[C@@H]2C(=O)N(c3ccccc3)C(=O)[C@H]12 (some centres not stated)
inactive: BT-549 breast 86.5% | MDA-MB-435 melanoma 85.9% | MCF7 breast 80.7% | HCT-116 colon 68.1% | HCC-2998 colon 103% | KM12 colon 85.9%

O=C(/C=C/c1cccc(Cl)c1)OCc1ccc2cc1OCC#C/C=C\C#CCO2
inactive: BT-549 breast 102% | MDA-MB-435 melanoma 106% | SW-620 colon 108% | HCT-116 colon 89% | HCC-2998 colon 107% | KM12 colon 104%

Clc1ccc(Nc2scc3[n+]2CCC3)cc1
inactive: BT-549 breast 99.2% | MDA-MB-435 melanoma 97.7% | MCF7 breast 89.6% | HCT-116 colon 96.2% | HCC-2998 colon 104% | KM12 colon 97.8%

COc1ccc(-c2c(-c3ccc(OC)c(O)c3)cnc3ncnn23)cc1
inactive: BT-549 breast 102% | MDA-MB-435 melanoma 108% | MCF7 breast 95.2% | HCT-116 colon 98% | HCC-2998 colon 109% | KM12 colon 102%

COc1cc(C(C)n2cc(-c3ccccc3)nn2)ccc1OC1CCCCC1 (configuration not stated)
inactive: BT-549 breast 69.3% | MDA-MB-435 melanoma 68.1% | MCF7 breast 49.8% | HCT-116 colon 42.5% | HCC-2998 colon 81.4% | KM12 colon 77.9%

CCOC(=O)c1sc(-c2ccc(OS(=O)(=O)C[C@]34CCC(CC3=O)C4(C)C)c(C=O)c2)nc1C
active: BT-549 breast -13.5% | MDA-MB-435 melanoma 7.61% | MCF7 breast 2% | HCT-116 colon 5.89% | KM12 colon 7.78%
inactive: HCC-2998 colon 66.4%

O=S1(=O)N(Cc2ccccc2)[C@@H](Cc2ccccc2)C2O[C@H]2[C@H](Cc2ccccc2)N1Cc1ccccc1 (some centres not stated)
inactive: BT-549 breast 63.1% | MDA-MB-435 melanoma 60.1% | SW-620 colon 50.6% | HCT-116 colon 17% | HCC-2998 colon 61.4% | KM12 colon 40.2%

O=S1(=O)N(Cc2ccccc2)[C@@H](Cc2ccccc2)[C@H](O)[C@H](O)[C@H](Cc2ccccc2)N1Cc1ccccc1
active: MDA-MB-435 melanoma -4.2% | SW-620 colon 9.22% | HCT-116 colon -36.5% | HCC-2998 colon -45.7% | KM12 colon -41.7%
inactive: BT-549 breast 15.7%

CCCCOCc1cc(CN2CCN(C)CC2)c(O)c2ncccc12
inactive: BT-549 breast 62% | MDA-MB-435 melanoma 80.8% | MCF7 breast 27.2% | HCT-116 colon 19.1% | HCC-2998 colon 57.8% | KM12 colon 40.6%

COc1ccc(C2c3ccc4ccccc4c3Oc3ncn(CCCn4ccnc4)c(=N)c32)cc1OC (configuration not stated)
inactive: BT-549 breast 69.9% | MDA-MB-435 melanoma 64.5% | MCF7 breast 51.8% | HCT-116 colon 28.8% | HCC-2998 colon 73.3% | KM12 colon 84.2%

COc1ccc(C2C3=C(COC3=O)N(CCO)c3cc4c(cc32)CCC4)cc1OC (configuration not stated)
active: MDA-MB-435 melanoma -45.6% | HCC-2998 colon -0.413% | KM12 colon -8.65%
inactive: BT-549 breast 29.2% | SW-620 colon 14.7% | HCT-116 colon 14.3%

CCOC(=O)C1=C(C)c2ccc(OC)c(OC)c2C1
inactive: BT-549 breast 108% | MDA-MB-435 melanoma 112% | SW-620 colon 104% | HCT-116 colon 102% | HCC-2998 colon 91.2% | KM12 colon 101%

Cc1ccc(C)c(-c2csc(Nc3ccc(C)c(C)c3)n2)c1
inactive: BT-549 breast 64.6% | HCC-2998 colon 27.6% | KM12 colon 59.5%
active: MDA-MB-435 melanoma -58.3% | MCF7 breast -30.3% | HCT-116 colon 3.25%

CCCC(c1nnnn1C1CCCCC1)N1CCN(C(=O)c2ccco2)CC1 (configuration not stated)
active: MDA-MB-435 melanoma -21.7%
inactive: BT-549 breast 58.9% | MCF7 breast 45.4% | HCT-116 colon 31.7% | HCC-2998 colon 76.4% | KM12 colon 47.5%

O=C(c1nc2ccccc2[nH]1)C1C(c2cccc([N+](=O)[O-])c2)C2CC3CCCCC3N2[C@@]12C(=O)Nc1cc(Cl)ccc12 (some centres not stated)
inactive: BT-549 breast 52.9% | MDA-MB-435 melanoma 35.8% | MCF7 breast 16.3% | HCT-116 colon 13% | HCC-2998 colon 23.9% | KM12 colon 32.5%

COc1cc(/C=C2\CN(C)C/C(=C\c3cc(CN4CCCCC4)c(O)c(OC)c3)C2=O)cc(CN2CCCCC2)c1O
inactive: BT-549 breast 61.3% | MCF7 breast 11.7% | HCT-116 colon 30.7% | HCC-2998 colon 16.1%
active: MDA-MB-435 melanoma 2.5% | KM12 colon 5.98%

CC(C)C[C@H](C(=O)N[C@H](C(N)=O)C(C)C)N1CC=CCN(OCc2ccccc2)S1(=O)=O
inactive: BT-549 breast 98.5% [2.5 µM] | MDA-MB-435 melanoma 115% [2.5 µM] | SW-620 colon 102% [2.5 µM] | HCT-116 colon 83.2% [2.5 µM] | KM12 colon 114% [2.5 µM]

O=C(CN1C=NC2C(N3CCOCC3)=NC=NC21)c1cccc2ccccc12 (configuration not stated)
inactive: BT-549 breast 109% | MDA-MB-435 melanoma 99.3% | MCF7 breast 89.3% | HCT-116 colon 102% | HCC-2998 colon 120% | KM12 colon 102%

CCOC(=O)C1=C(C)N=c2s/c(=C\c3ccccc3O)c(=O)n2C1c1ccc(OC)c2ccccc12 (configuration not stated)
inactive: BT-549 breast 60.3% | HCT-116 colon 11.6%
active: MDA-MB-435 melanoma -76.6% | MCF7 breast -75.4% | HCC-2998 colon -86.7% | KM12 colon 8.88%

NC(CCc1nc2ccccc2c(=O)[nH]1)C(=O)O (configuration not stated)
inactive: BT-549 breast 97% | MDA-MB-435 melanoma 100% | MCF7 breast 105% | HCT-116 colon 105% | HCC-2998 colon 107% | KM12 colon 112%

Oc1c(CN2CCN(c3ccccc3F)CC2)cc(Br)c2cccnc12
active: BT-549 breast -53.8% | MDA-MB-435 melanoma -48.3% | MCF7 breast 9.33% | HCT-116 colon -36.4% | KM12 colon 0.135%
inactive: HCC-2998 colon 30.7%

NC1C(N)C(N)C1N (configuration not stated)
inactive: BT-549 breast 107% | MDA-MB-435 melanoma 122% | SW-620 colon 106% | HCT-116 colon 103% | HCC-2998 colon 99.9% | KM12 colon 119%

N#CC(C#N)=Cc1c(-c2ccccc2)[nH]c2ccccc12
active: MDA-MB-435 melanoma 7.52%
inactive: BT-549 breast 56% | MCF7 breast 15.7% | HCT-116 colon 30.4% | HCC-2998 colon 50.7% | KM12 colon 27.4%
